An excerpt weighted towards active compounds, which were near 4% of everything screened.
Caspase-1 inhib: qHTS Assay for Allosteric/Competitive Inhibitors of Caspase-1; 0.03% of 75,000 active; Caspase-1 enzyme, Ac-WEHD-AFC fluorogenic rate; Potency, µM (series often up to 57.5 µM), inactives show top-dose activity change, negative = inhibition, most hits filed as inhibitors; P29466; AID 900, 2007;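 also: plate controls were vehicle for no effect and no substrate for full effect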
Caspase-7 inhib: qHTS Assay for Allosteric/Competitive Inhibitors of Caspase-7; Potency, µM (titrated, usually from 57.5 µM), without a hit: top-dose activity change, negative = inhibition, usual class: inhibitors; recombinant caspase-7, Ac-DEVD-AFC fluorescence rate; P55210; 0.02% of 75,000 active; active = well fitted inhibition curve with a large enough effect in the main read-out, with a control signal flat, not every such curve was filed as active; inconclusive = small, poorly fitted or top-dose-only effect, or a change in a side signal; also: % of control where 0% means no effect
Luciferase inh: qHTS Assay for Inhibitors of Firefly Luciferase; purified firefly luciferase, luminescence, 8 min; Luciferin 4-monooxygenase (Photinus pyralis), P08659; 2.2% of 72,000 active; Potency, µM (titrated, usually from 57.1 µM), for the others: top-dose activity change, negative = inhibition, actives largely listed as inhibitors; also: % is scaled to controls: 0 for no effect and ±100 for the full control effect; nearly all actives have a fitted effect of over 40% in size
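Here, luciferase activity is measured as luminescence following an 8 min room-temperature reaction at 10 uM ATP, pH 7.2. Every library sample is titrated.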
Tau fil binding: qHTS Assay for Tau Filament Binding; Microtubule-associated protein tau (Homo sapiens), P10636; recombinant tau filaments, thioflavin S fluorescence, 15 h; filaments grown with octadecylsulfate alongside compound; Potency, µM (doses to about 57.1 µM), inactives show at the highest dose activity change, negative = inhibition; 2% of 71,000 active;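 also: % is scaled to controls: 0 for no effect and ±100 for the full control effect; actives lower thioflavin S fluorescence by blocking filaments or displacing dye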
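His-tagged recombinant human tau (exons 2, 3, 10; 1 uM final) fibrillized with 30 uM sodium octadecylsulfate, 15 h at 37 C, in pH 7.4 HEPES buffer with 10 uM thioflavine S and 5 mM DTT. Reduced ThS fluorescence (450/510 nm) marks activity.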
PK Bst: Pyruvate Kinase | purified pyruvate kinase, luminescence ATP production; ribose 5-phosphate activator present at AC10 | Potency, µM | 1.2% of 51,000 active | AID 361, 2006; in the data active = potency below about 11 µM; inconclusive = mostly about 12 µM to 25 µM;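 the screen sought inhibitors and activators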;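 also: scaled between full activation by ribose 5 phosphate and full inhibition by luteolin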
* marks the source's active call; other numbers are inactive results; ! = not active in a repeat; [ ] = another dose, or the depositor's remark. Unless noted, calls follow the shape of the dose curve; as a rule, active = well fitted curve in the direction sought with a large enough effect; inconclusive = small, poorly fitted or top-dose-only effect, or another doubt; inactive = no such curve, though single readings can be large; an effect the other way counts as inactive or inconclusive. Potency is read from the fitted curve at half-maximal effect.

Screening CCOC(=O)N1CCN(c2cc(NCCC(=O)O)c3c4c(onc24)-c2ccccc2C3=O)CC1 returned Caspase-1 inhib inconclusive, Caspase-7 inhib -12%, Luciferase inh inconclusive, Tau fil binding 13µM* and PK Bst inactive.
Cc1cc2n(n1)C(c1ccccc1)Nc1ccccc1-2 (centres undefined) was read as Caspase-1 inhib 1%, Caspase-7 inhib -1%, Luciferase inh 5% and Tau fil binding 6%.
`C=CC[C@@H]1C=C[C@@H](O/N=C2/[C@H]3O[C@@H]3[C@@H](O)[C@H]3[C@H]2CCn2c(=O)n(-c4ccccc4)c(=O)n23)[C@@H](CO)O1` gave Caspase-1 inhib 0%[11.5 µM], Caspase-7 inhib -9%[11.5 µM] and Luciferase inh 1%[11.4 µM].
For O[C@@H](c1cc(-c2ccccc2)nc2c1ccc1ccccc12)[C@@H]1CCCCN1 the results were Caspase-1 inhib -1%[11.5 µM], Caspase-7 inhib -3%[11.5 µM], Luciferase inh 1%[11.4 µM] and Tau fil binding -11%[11.4 µM].
C[N+]1(C)C[C@@H](O)C[C@@H]1C(=O)[O-] was read as Caspase-1 inhib -2%[25.7 µM], Caspase-7 inhib 2%[25.7 µM], Luciferase inh -1%[25.5 µM] and Tau fil binding 1%[25.6 µM].
For CC1(C)Oc2cc3c(cc2O1)OC(C)(C)O3 the results were Caspase-1 inhib 2%[11.5 µM] and Caspase-7 inhib 4%[11.5 µM].
C/C(CCN1CCCCc2nc(C)c(C)cc21)=N\O[C@@H](C)c1cc(-c2c(C)cc(C)cc2C)no1 was read as Caspase-1 inhib -2%[11.5 µM], Caspase-7 inhib -1%[11.5 µM] and Luciferase inh 1%[11.4 µM].
For c1ccc(-c2cc(-c3nn4c(-c5ccco5)nnc4s3)c3ccccc3n2)cc1 the results were Caspase-1 inhib -10%, Caspase-7 inhib -7%, Luciferase inh 0%, Tau fil binding 0.63µM* and PK Bst >57.
`O=C(Nc1ccc(Nc2ccccc2)cc1)C1CC1` gave Caspase-1 inhib -2%, Caspase-7 inhib -2%, Luciferase inh -8% and Tau fil binding 10µM*.
`c1ccc(-c2onc3cc4c(cc23)OCCO4)cc1` gave Caspase-1 inhib -14%, Caspase-7 inhib -18%, Luciferase inh 13µM* and Tau fil binding 18%.
CCC(=O)Nc1cccc(NC(=O)c2ccc3c(c2)OCCO3)c1 was read as Caspase-1 inhib -2%, Caspase-7 inhib 3%, Luciferase inh 16µM* and Tau fil binding -10%.
`CC(=O)OC[C@H]1O[C@@H](O/N=C(\C)CCN2CCc3nc(-c4ccccc4)c(-c4ccccc4)cc3C2)[C@H](OC(C)=O)[C@@H](OC(C)=O)[C@H]1OC(C)=O` gave Caspase-1 inhib -3%[11.5 µM], Caspase-7 inhib 1%[11.5 µM] and Luciferase inh 0%[11.4 µM].
Screening N#CCCn1c(=O)c(CCc2ccccc2)nc2cnc(Oc3cccc(Cl)c3)nc21 returned Caspase-1 inhib -8%, Caspase-7 inhib -7%, Luciferase inh 0%[11.4 µM] and Tau fil binding -20%.
`COc1cccc(NC(=O)Nc2cccs2)c1` gave Caspase-1 inhib -7%, Caspase-7 inhib -15%, Luciferase inh 16µM*, Tau fil binding -9% and PK Bst inactive.
For COC(=O)CNc1c(-c2ccccn2)nc2ccc(Br)cn12 the results were Caspase-1 inhib -12%, Caspase-7 inhib -10%, Luciferase inh 13µM*, Tau fil binding 81% and PK Bst inconclusive.
Screening O=c1/c(=C\c2ccc3c(c2)OCO3)sc2n1CCCN=2 returned Caspase-1 inhib -3%, Caspase-7 inhib 2%, Luciferase inh 13µM*, Tau fil binding 1% and PK Bst inconclusive.
O=C(O)CCC(=O)Nc1ccc(C(=O)OC2CCCCC2)cc1 was read as Caspase-1 inhib 0%, Caspase-7 inhib 0%, Luciferase inh -21% and Tau fil binding 4%.
`Cc1cc2n(n1)C(c1sccc1C)Nc1ccccc1-2` (centres undefined) gave Caspase-1 inhib 1%, Caspase-7 inhib -2%, Luciferase inh -29%, Tau fil binding 23% and PK Bst >11.
Screening Cc1nc2nc(-c3cccs3)cn2nc1C returned Caspase-7 inhib inconclusive, Luciferase inh 20µM* and Tau fil binding inactive.
Screening O=C(Nc1ccc(SC(F)F)cc1)c1ccc2nccnc2c1 returned Caspase-1 inhib -1%, Caspase-7 inhib 1%, Luciferase inh inconclusive and Tau fil binding 13µM*.
`N#CCCN1CCN(C(=S)c2ccc(-c3cc(Cl)ccc3Cl)o2)CC1` gave Caspase-1 inhib -3%, Caspase-7 inhib -2%, Luciferase inh -8%, Tau fil binding 2.5µM* and PK Bst >57.
N#Cc1cc2sc3nnc(-c4ccncc4)n3c2cc1C#N was read as Caspase-1 inhib 0%, Caspase-7 inhib 1%, Luciferase inh 1% and Tau fil binding 7.9µM*.
Screening CCOc1ccc2nc(NC(=O)CS(=O)(=O)c3ccccc3)sc2c1 returned Caspase-1 inhib -1%, Caspase-7 inhib -1%, Luciferase inh -24%, Tau fil binding -8% and PK Bst >57.
Cc1ccc(S(=O)(=O)c2nc(-c3cccs3)oc2SCC(N)=O)cc1 was read as Caspase-1 inhib 1%, Caspase-7 inhib -10%, Luciferase inh 3%, Tau fil binding -21% and PK Bst 9.1*.
c1ccc2c(NCCN3CCOCC3)nc(-c3ccc4c(c3)OCO4)nc2c1 was read as Caspase-1 inhib -17%, Caspase-7 inhib -22%, Luciferase inh -1%[2.29 µM] and Tau fil binding -6%.
COc1ccc(Oc2ncc3nc(-c4cccs4)c(=O)n(Cc4cccc(OC)c4)c3n2)cc1 was read as Caspase-7 inhib inconclusive, Luciferase inh 1%[11.4 µM] and Tau fil binding 2%.
For O=C(Nc1ccc(NC(=O)c2ccco2)nc1)c1cccnc1 the results were Caspase-1 inhib -2%, Caspase-7 inhib -1%, Luciferase inh 25µM* and Tau fil binding 6%.
O=C(O)c1cc(N=Nc2ccc([N+](=O)[O-])cc2)ccc1O was read as Caspase-1 inhib -2%[11.5 µM], Caspase-7 inhib 4%[11.5 µM], Luciferase inh -15%[11.4 µM] and Tau fil binding 32µM*!.
For O=[N+]([O-])c1cccc(/C=N\Nc2ccc3ccccc3n2)c1O the results were Caspase-1 inhib -2%[11.5 µM], Caspase-7 inhib 1%[11.5 µM], Luciferase inh 3.2µM* and Tau fil binding 3.2µM*.
For Cn1nnc(NC(=O)c2ccc(C(C)(C)C)cc2)n1 the results were Caspase-1 inhib -1%, Caspase-7 inhib 0%, Luciferase inh 10µM*, Tau fil binding 3% and PK Bst inconclusive.
`CCN(CC)c1ccc(NC(=O)c2nc3nc(C)cc(C(F)F)n3n2)cc1` gave Caspase-1 inhib 2%, Caspase-7 inhib -3%, Luciferase inh -7% and Tau fil binding 16µM*.

Screens deposited in PubChem BioAssay by National Center for Advancing Translational Sciences (NCATS).
